We go through 40 molecules from PubChem BioAssay (NCATS).

Molecules are shown by their SMILES. Results filed as inconclusive are left out. Where a call stands in place of a potency, no number is given. The source made the active and inactive calls. Calls follow the shape of the dose curve; as a rule, active = well fitted cell-killing curve with a large enough effect; inconclusive = small, poorly fitted or top-dose-only effect; inactive = flat fitted curve, though single readings scatter.
Potency is read from the fitted curve at half-maximal effect.

A short description of the experiment: Cell Viability - LYMP2-011 (AID 969). Also: nearly all actives have a fitted effect of over 60% in size. The conditions noted are these: LYMP2-011 lymphoblastoid cells viability; series mostly up to 92.2 µM. From the text:
NIH Chemical Genomics Center [NCGC]
NIH Molecular Libraries Screening Centers Network [MLSCN]
National Institutes of Environmental Health Sciences [NIEHS]
National Toxicology Program [NTP]
We have developed a 1536-well cell-based assay for quantitative high throughput screening (qHTS) against a number of cell lines to determine in vitro cytotoxicity of small molecules. This particular assay uses a human lymphoblastoid cell line (LYMP2-011) purchased from Coriell Institute for Medical Research.
NCGC Assay Protocol Summary:
The CellTiter-Glo luminescent cell viability assay (Promega) is a homogeneous method to measure the number of viable cells in culture. The end point readout of this assay is based on quantitation of intracellular ATP, an indicator of metabolic activity, using the luciferase reaction. Luciferase catalyzes the oxidation of beetle Luciferin to oxyluciferin and light in the presence of ATP. The luminescent signal is proportional to amount of ATP present.
Using the CellTiter-Glo luminescent cell viability assay, the amount of cellular ATP was measured in the lymphoblastoid cell line with complete culture medium following compound treatment for 24 hours. The assay was performed in opaque white Kalypsys 1536-well plates. In the screen, tetraoctylammonium bromide was used as positive control. Library compounds were measured for their ability to cause acute toxicity in the cell line, as reflected by a decrease in intracellular ATP levels, in a concentration-dependent manner. […] AC50 values were determined from concentration-response data modeled with the standard Hill equation.
qHTS protocol for CellTiter Glo lymphoblastoid cellular assay
[Step] [Parameter] [Value] [Description]
1. Reagent; 5 uL; 2500 lymphoblastoid cells/well
2. Time; 5 hr; 37 C incubation
4. Controls; 23 nL; Tetraoctylammonium bromide 6.4pM to 92 uM
5. Time; 24 hr; 37 C incubation
6. Reagent; 5 uL; CellTiter Glo reagent
7. Time; 30 min; Room Temperature
8. Detection; Luminescence; Viewlux plate reader
Keywords: cell viability, cytotoxicity, lymphoblastoid cell line, luminescence, NTPHTS, NTPHTS_NCGC, NIEHS, DSSTox, MLSMR, MLSCN, NIH Roadmap, qHTS, NCGC
Regarding `COC(=O)Nc1cccc(OC(=O)Nc2cccc(C)c2)c1`, the Potency entry was “inactive”.

As to `N#CCCCCC#N`, the Potency entry was “inactive”. Take `O=[N+]([O-])c1c(Cl)c(Cl)c(Cl)c(Cl)c1Cl`: the Potency result was “inactive”. As to `CC(C)(Cl)Cl`, the Potency result is “inactive”. With `CC(C)CON=O`, the Potency entry was “inactive”. Turning to `O=[N+]([O-])c1ccccc1O`, the Potency result was “inactive”.

Consider `OC[P+](CO)(CO)CO`, for which the Potency is 39.8 µM (active). In the case of `CNC(=O)O/N=C/C(C)(C)S(C)=O` (stereo not given), the Potency result was “inactive”. For the molecule `O=Cc1ccc2c(c1)OCO2`, the Potency entry is “inactive”. As for `Clc1ccc(C(Cl)(Cl)Cl)c(Cl)c1`, the Potency result is “inactive”. As to `ClCCOCCCl`, the Potency entry was “inactive”. For `C=CC#N`, the Potency result was “inactive”.

Take `O=C(O)c1cc(Cl)ccc1Cl`: the Potency entry is “inactive”.

In the case of `C=CC(=O)OCC(CC)CCCC` (stereo not given), the Potency entry was “inactive”. `C=CCBr`: the Potency result was “inactive”.

Regarding `Brc1cccc(-c2ccccc2)c1`, the Potency result is “inactive”.

On to `ClC(Cl)Br`, for which the Potency result is “inactive”. Consider `NC1CCC(CC2CCC(N)CC2)CC1` (stereo not given), for which the Potency entry is “inactive”. With `C/C=C/C=O`, the Potency entry is “inactive”.

As for `CCCCC(=O)Cl`, the Potency result is “inactive”. Regarding `O=C(Cc1ccccc1)OCc1ccccc1`, the Potency result is “inactive”.

Take `CC1CC(=O)O1` (stereo not given): the Potency result was “inactive”. For `O=[N+]([O-])c1ccc(Cl)c(Cl)c1Cl`, the Potency entry was “inactive”.

Consider `O=C(O)C(Br)CBr` (stereo not given), for which the Potency entry was “inactive”. Turning to `CN(C)C(=O)Nc1cccc(C(F)(F)F)c1`, the Potency entry is “inactive”. Turning to `O=[N+]([O-])c1cc(Cl)c(Cl)c(Cl)c1`, the Potency entry is “inactive”. For `COc1ccccc1N`, the Potency entry was “inactive”.

As for `Clc1cccc2ccccc12`, the Potency entry was “inactive”. As for `Brc1ccc(Oc2ccc(Br)cc2Br)c(Br)c1`, the Potency entry is “inactive”. In the case of `CC(Cl)(Cl)Cl` it was “inactive”; in that of `C=CC=O`, “inactive”. Regarding `N#CCc1ccccc1`, the Potency result was “inactive”. On to `Clc1ccc(C(Cl)(Cl)Cl)cc1Cl`, for which the Potency result was “inactive”. The value for `CCCCCCCCCCCOC(=O)c1ccccc1C(=O)OCCCCCCCCCCC` was “inactive”; that for `Oc1ccc(Cl)c(Cl)c1` was “inactive”; that for `Oc1cc(Cl)ccc1Cl` was “inactive”.

With `Cc1coc2c1CCC(C)C2` (stereo not given), the Potency result was “inactive”.

As to `ClC=CCl`, the Potency result is “inactive”. Regarding `COc1cc(-c2ccc(N)c(OC)c2)ccc1N`, the Potency entry was “inactive”. Consider `Nc1ccc(Cc2ccc(N)c(Cl)c2)cc1Cl`, for which the Potency result is “inactive”.
